The values below come from the supplement of paper PMC6555819.

The subject of the first test is PPARa:RXRa (NR concentration 270 nM, RXRa partner concentration 90 nM). Nature of the test: PBM binding z-score (relative to random genomic background probes); higher = stronger binding; sequences stand for … in GC…GCGATTGACAGCGTAGAATGAAGG
The method in brief:
(§1)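 On custom Agilent 4×180K arrays, double-stranded probes with 34-nt variable regions carried direct-repeat seeds, single-nucleotide variants, half-site ablations or random human genomic background. Ligand-free nuclear receptor dimers were applied for 1 h, and binding was read with antibodies against each partner (one per run). Binding z-scores come from regression-normalized fluorescence, with the random background probes as reference.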
Consider CCGAGTAGGTTATGGGGCACTCAGGCAACGGTGA, for which the PBM binding z-score was determined as 2.08.

On to TCATATAGGTAATACAGGTGGAAGTCGGCATCTA, for which the PBM binding z-score was found to be 1.31.

ACTAGCAGGACAAGGGTCACTCAAGATTAGTCCG had a PBM binding z-score of 4.3.

As for GATACAGGGTCAGCTAGAGGCCAGAGTCTGGAAA, the PBM binding z-score was 4.47.

Take TCTAGATGGTCACGGAGGTCACACACGACGGGTA: the PBM binding z-score was found to be 4.04.

Consider CTCGAAAGGTCGGTTGAGGAGAGTATACGGATAA, for which the PBM binding z-score was found to be 2.25.

ATCGAAAGGTCGAAGGGGAGTATACCCACCCGAA had a PBM binding z-score of 4.19.

CCTACTGGGCCATCAGGGCATTGATATCAACGTT came in with a PBM binding z-score of 0.0503.

In the case of CCTACTGGGCCATCAAGTCATTGATATCAACGTT, the PBM binding z-score is 1.02.

The sequence CGTCCAAGGTCAGAGAGGTCAGTGAATGCCGAGT showed a PBM binding z-score of 4.72.

TCGAGTAGGTTACCAATGTGGCATTCAGCTTTCT: the PBM binding z-score worked out at 0.803.

Take CGTCCAAGGTCGATGCTAGGTCAGTGAAAGCATT: the PBM binding z-score was found to be 1.81.

The sequence AGTATGAGGTTATACGTAGATCAGGGAAGAAAGT displayed a PBM binding z-score of 2.46.

GATGCTAGGTCAGGTTGGTCAGCTAACGGGTACG: the PBM binding z-score turned out to be 1.66.

The sequence ATATCTAGGTTATCGGGTCATTCAGTTTGCGCAT had a PBM binding z-score of 4.98.

Take CAAACTAGGTCAAGACGTCAAAGTCCGCTTCCCG: the PBM binding z-score came to 4.81.

CCTAGTGGGTCAAGGTCACACACGCTATAGGTAC registered a PBM binding z-score of 5.54.

As to CCGACTGGGGCAGAAAGGTTACCATTCCATCCGG, the PBM binding z-score stood at 1.93.

Regarding CAAACTCGGTCAAAGGTCAAAGTCGAGCCAACCA, the PBM binding z-score was determined as 7.67.

Regarding AGAACGAGGGCAATGAGTTTATAGCACGGGTGGC, the PBM binding z-score came to 1.25.

As for ATCGAAAGGACGACGAGGTGAGTATACACCGTTT, the PBM binding z-score is -0.0942.

The sequence CGAACTAGGGCATGAGTTGATAGCAAATGCCGAT registered a PBM binding z-score of 2.34.

Consider ATCCCTAGGTAAAAGTTCAGTGAATCCCGAGGAT, for which the PBM binding z-score is 2.71.

As to GCTATCAGTTGAAAGGGCAACCGAATGATTCTCG, the PBM binding z-score was found to be 1.99.

As for TTACCAAGGTGAAGGTCTTTGATCCCTCTGTAGA, the PBM binding z-score was determined as 1.64.

With CCTGCTAGGTCATTGTCAGCTAATCTACAGTATG, the PBM binding z-score is 2.94.

The sequence CAAACTAGATCAAGAGGTCAAAGTCCGCTTCCCG had a PBM binding z-score of 5.77.

Take ATATGTAGGTTAGCTGGGGTCATTCATACTAGGC: the PBM binding z-score amounted to 5.1.

CAAACTAGGTGAAAGGTCAAAGTCGAGCCAACCA displayed a PBM binding z-score of 7.39.

GCTGCTAGGTCAACTGTTGGTCAGCTAAAGCTCG showed a PBM binding z-score of 3.61.

As for TCTGCTAGGTCAGTTGGTCAGCTTACGAGCTGCC, the PBM binding z-score turned out to be 1.29.

Sequence GCGACTGGGGCATGAGCAGGTTACCATAACTTAA returned a PBM binding z-score of 1.1.

TAGCCTGGGTCATTCAGGGGCCAGTATAGAAAGC returned a PBM binding z-score of 3.65.

As for TCACATAGGTAAAGGTGAAAGTCGAACGATATGA, the PBM binding z-score is 3.07.

On to TAGCCTAGGTCAGATCGGGCCAATATACGCTATA, for which the PBM binding z-score is 1.79.

Take GCATTTAGGTAATACAAGGTGAAAGTCCGATTGT: the PBM binding z-score worked out at 1.27.

CCAGACAGGTGAGATGGTAACTCAGCCTCGATTA registered a PBM binding z-score of 0.132.

In turn, ACTAACAGGCCAAGTTTGGGTCACTCAAACAAAG had a PBM binding z-score of 1.45.

Regarding ATCTCTAGGTAAAGTTAGTTCAGTGAATGCAAAT, the PBM binding z-score was found to be 0.661.

CTACCAAGGTGAACAAGGTCGTTGATTACTATTC gave a PBM binding z-score of 2.45.

In the next test the test system is PPARg:RXRa (NR concentration 180 nM, RXRa partner concentration 90 nM). The description is as above. The method in brief: as §1
Sequence CCGAGTAGGTTATGGGGCACTCAGGCAACGGTGA had a PBM binding z-score of 3.55.

As for TCATATAGGTAATACAGGTGGAAGTCGGCATCTA, the PBM binding z-score amounted to 1.07.

As for ACTAGCAGGACAAGGGTCACTCAAGATTAGTCCG, the PBM binding z-score came out at 6.63.

The sequence GATACAGGGTCAGCTAGAGGCCAGAGTCTGGAAA registered a PBM binding z-score of 3.57.

As to TCTAGATGGTCACGGAGGTCACACACGACGGGTA, the PBM binding z-score amounted to 3.59.

Regarding CTCGAAAGGTCGGTTGAGGAGAGTATACGGATAA, the PBM binding z-score is 0.367.

ATCGAAAGGTCGAAGGGGAGTATACCCACCCGAA: the PBM binding z-score was found to be 3.19.

Consider CCTACTGGGCCATCAGGGCATTGATATCAACGTT, for which the PBM binding z-score was 1.16.

CCTACTGGGCCATCAAGTCATTGATATCAACGTT yielded a PBM binding z-score of 0.723.

CGTCCAAGGTCAGAGAGGTCAGTGAATGCCGAGT gave a PBM binding z-score of 3.4.

Sequence TCGAGTAGGTTACCAATGTGGCATTCAGCTTTCT returned a PBM binding z-score of 0.268.

With CGTCCAAGGTCGATGCTAGGTCAGTGAAAGCATT, the PBM binding z-score is -0.125.

AGTATGAGGTTATACGTAGATCAGGGAAGAAAGT registered a PBM binding z-score of 1.32.

The sequence GATGCTAGGTCAGGTTGGTCAGCTAACGGGTACG gave a PBM binding z-score of 0.776.

Regarding ATATCTAGGTTATCGGGTCATTCAGTTTGCGCAT, the PBM binding z-score is 6.91.

On to CAAACTAGGTCAAGACGTCAAAGTCCGCTTCCCG, for which the PBM binding z-score stood at 7.43.

CCTAGTGGGTCAAGGTCACACACGCTATAGGTAC returned a PBM binding z-score of 8.69.

Turning to CCGACTGGGGCAGAAAGGTTACCATTCCATCCGG, the PBM binding z-score was found to be 1.48.

In turn, CAAACTCGGTCAAAGGTCAAAGTCGAGCCAACCA yielded a PBM binding z-score of 12.9.

In turn, AGAACGAGGGCAATGAGTTTATAGCACGGGTGGC returned a PBM binding z-score of 1.55.

Take ATCGAAAGGACGACGAGGTGAGTATACACCGTTT: the PBM binding z-score came to 1.08.

Take CGAACTAGGGCATGAGTTGATAGCAAATGCCGAT: the PBM binding z-score amounted to 4.14.

The sequence ATCCCTAGGTAAAAGTTCAGTGAATCCCGAGGAT came in with a PBM binding z-score of 3.92.

Take GCTATCAGTTGAAAGGGCAACCGAATGATTCTCG: the PBM binding z-score was determined as 1.65.

Turning to TTACCAAGGTGAAGGTCTTTGATCCCTCTGTAGA, the PBM binding z-score was 1.37.

CCTGCTAGGTCATTGTCAGCTAATCTACAGTATG had a PBM binding z-score of 1.29.

CAAACTAGATCAAGAGGTCAAAGTCCGCTTCCCG gave a PBM binding z-score of 4.08.

ATATGTAGGTTAGCTGGGGTCATTCATACTAGGC came in with a PBM binding z-score of 5.98.

In the case of CAAACTAGGTGAAAGGTCAAAGTCGAGCCAACCA, the PBM binding z-score stood at 14.1.

The sequence GCTGCTAGGTCAACTGTTGGTCAGCTAAAGCTCG came in with a PBM binding z-score of 2.63.

In the case of TCTGCTAGGTCAGTTGGTCAGCTTACGAGCTGCC, the PBM binding z-score stood at 0.177.

In the case of GCGACTGGGGCATGAGCAGGTTACCATAACTTAA, the PBM binding z-score came to 1.08.

The sequence TAGCCTGGGTCATTCAGGGGCCAGTATAGAAAGC registered a PBM binding z-score of 2.29.

TCACATAGGTAAAGGTGAAAGTCGAACGATATGA: the PBM binding z-score amounted to 2.67.

As to TAGCCTAGGTCAGATCGGGCCAATATACGCTATA, the PBM binding z-score was found to be 0.875.

Sequence GCATTTAGGTAATACAAGGTGAAAGTCCGATTGT had a PBM binding z-score of 0.514.

On to CCAGACAGGTGAGATGGTAACTCAGCCTCGATTA, for which the PBM binding z-score was 0.33.

Consider ACTAACAGGCCAAGTTTGGGTCACTCAAACAAAG, for which the PBM binding z-score stood at 0.241.

With ATCTCTAGGTAAAGTTAGTTCAGTGAATGCAAAT, the PBM binding z-score was 0.555.

The sequence CTACCAAGGTGAACAAGGTCGTTGATTACTATTC yielded a PBM binding z-score of 1.12.
